12-hLO inh: inhibitors of human 12-lipoxygenase (ALOX12); P18054; purified 12-hLO, xylenol orange hydroperoxide absorbance; Potency, µM (doses to about 57.1 µM), for the others: at the highest dose activity change, negative = inhibition, most hits filed as inhibitors; 150,000 compounds, 0.12% hits; active = well fitted curve in the direction sought with a large enough effect; inconclusive = small, poorly fitted or top-dose-only effect, or another doubt; inactive = no such curve, though single readings can be large; an effect the other way counts as inactive or inconclusive; also: potency is read from the fitted curve at half-maximal effect; nearly all actives have a fitted effect of over 55% in size
Target sequence (P18054 whole entry, looked up): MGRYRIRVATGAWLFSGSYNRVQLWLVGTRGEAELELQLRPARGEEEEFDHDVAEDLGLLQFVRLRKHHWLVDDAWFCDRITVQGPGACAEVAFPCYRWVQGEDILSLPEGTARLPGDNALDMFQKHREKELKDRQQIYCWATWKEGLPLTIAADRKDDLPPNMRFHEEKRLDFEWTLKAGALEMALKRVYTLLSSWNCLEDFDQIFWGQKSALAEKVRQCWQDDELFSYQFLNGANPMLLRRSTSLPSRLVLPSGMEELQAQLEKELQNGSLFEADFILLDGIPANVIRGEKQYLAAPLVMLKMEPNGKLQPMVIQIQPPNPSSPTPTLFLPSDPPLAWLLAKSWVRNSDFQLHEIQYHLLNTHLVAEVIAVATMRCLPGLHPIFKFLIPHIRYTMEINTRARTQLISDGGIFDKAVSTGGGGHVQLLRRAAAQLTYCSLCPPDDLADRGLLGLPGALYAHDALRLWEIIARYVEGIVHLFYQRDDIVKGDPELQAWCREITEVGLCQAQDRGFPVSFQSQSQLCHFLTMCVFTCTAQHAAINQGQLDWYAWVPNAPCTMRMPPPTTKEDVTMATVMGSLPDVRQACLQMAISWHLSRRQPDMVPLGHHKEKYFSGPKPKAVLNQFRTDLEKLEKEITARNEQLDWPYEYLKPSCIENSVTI
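Hydroperoxide formation by human 12-lipoxygenase from 40 uM arachidonic acid was followed colorimetrically via ferric-xylenol orange complex, using the 573/405 nm absorbance ratio. Enzyme concentration was 150 nM, with 30 min reaction at room temperature.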
ALDH1A1 block: ALDH1A1 (human) enzyme inhibition; P00352; AID 1030; Purified ALDH1A1, NADH fluorescence, propionaldehyde substrate; Potency, µM (highest dose often 75.3 µM), without a hit: at the highest dose activity, negative = inhibition, hits mostly inhibitors; 220,000 compounds, 7.3% hits;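 also: potency is read from the fitted curve at half-maximal effect; plate controls were no enzyme wells and a reference inhibitor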
HPGD inh: inhibitors of human 15-hydroxyprostaglandin dehydrogenase (HPGD) | P15428 | 150,000 compounds, 4.3% hits | Potency, µM, for the others: at the top dose activity change, negative = inhibition, hits mostly inhibitors | purified HPGD, NADH fluorescence kinetic, PGE2 substrate | AID 894; also: potency is read from the fitted curve at half-maximal effect
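20 nM HPGD preincubated 15 min at room temperature with compound in 50 mM Tris-HCl pH 8, 0.01% Tween 20. Started with 1 mM NAD+ and 30 uM prostaglandin E2; NADH fluorescence (360/450 nm) read 5 times over 30-s intervals, last minus first.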
PNC inhibitor: perinucleolar compartment assembly inhibition; 140,000 compounds, 3.1% hits; activity change (PNC), negative = inhibition, % at 10 µM; PC3M PTB-GFP, PNC prevalence imaging, 16 h; active compounds read low;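 active = readout at or below -70, meaning at least 70% loss of cells showing the perinucleolar compartment, a nuclear body marking cancer cells; inconclusive = readout between -30 and a set limit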;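 also: plate controls were DMSO wells for no effect and camptothecin positive control wells for full effect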
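Read-out is percentage of cells bearing a perinucleolar compartment, from automated 20x imaging of fixed, Hoechst-stained PC3M PTB-GFP cells. Cells were seeded 4 h, then exposed 16 h to compound (23 nl of library stock) in duplicate plates.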
IMPase inh: cell-permeable inhibitors of inositol monophosphatase (IMPase); AID 901; inhibition (IP1 accumulation), % at 46.1 µM; 120,000 tested, under 10 active; CHO-M1 cells, IP1 accumulation, HTRF TR-FRET ratio; active = well fitted curve in the direction sought with a large enough effect in the signal ratio, not every such curve was filed as active; inconclusive = small, poorly fitted or top-dose-only effect, or a change in a side signal; inactive = no such curve, though single readings can be large or run the other way; the % refers to the signal ratio;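 also: cells stimulated with carbachol in lithium chloride buffer; plate controls were DMSO basal wells for no effect and reference inhibitor wells for full effect; higher means more IMPase inhibition seen as more IP1 and lower FRET ratio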
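Carbachol-driven Gq signalling in CHO-M1 cells (2000/well) generates IP1. Compounds that block IMPase raise IP1 and so reduce the FRET signal from Eu-anti-IP1 and d2-IP1 after a 10 min room-temperature lysis.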
IMPase Li cell: cell-permeable IMPase inhibitors with lithium potentiation; Potency, µM (doses to about 59.4 µM), without a hit: at the highest dose activity, negative = IMPase inhibition, most hits filed as inhibitors; AID 1457; CHO-M1 cells, IP1 TR-FRET (IP-One), carbachol + lithium; 210,000 compounds, 0.35% hits; active = well fitted curve in the direction sought with a large enough effect; inconclusive = small, poorly fitted or top-dose-only effect, or another doubt; inactive = no such curve, though single readings can be large; an effect the other way counts as inactive or inconclusive;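 also: IP1 builds up when IMPase is blocked and the TR-FRET signal falls; potency is read from the fitted curve at half-maximal effect; plate controls were basal vehicle for no effect and high inhibitor control for full effect; nearly all actives have a fitted effect of over 50% in size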
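Concentration–response in CHO-M1 cells, lithium-potentiated; 30 min at 37C. IP1 detected by competitive TR-FRET after 10 min lysis at RT. Hill-fitted AC50.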
Starred values were filed as active, the others as inactive; ? = inconclusive; . = no result shown; ! = not active in a repeat; [ ] = dose if it differs, or a comment. In the library only some 11% were active in any assay of this set; here they are far more common. Unless noted, calls follow the shape of the dose curve; as a rule, active = well fitted inhibition curve with a large enough effect (not every such curve was filed as active); inconclusive = small, poorly fitted or top-dose-only effect, or another doubt; inactive = no such curve, though single readings can be large or run the other way. Unless noted, % is scaled to controls: 0 for no effect and ±100 for the full control effect.

SMILES	12-hLO inh	ALDH1A1 block	HPGD inh	PNC inhibitor	IMPase inh	IMPase Li cell
O=c1[nH]c(/C(Cl)=C/c2cc(Cl)ccc2O)nc2cc(Cl)ccc12	-10%	7%	8.9µM*	8	.	4%
Cc1cccc(N(CC(=O)NCCSCc2ccccc2)S(=O)(=O)c2ccccc2)c1C	.	.	.	.	2	.
COc1ccc(-n2c(Cc3cccn3C)nnc2SCC(=O)Nc2ccccc2)cc1	-9%	14µM*	-14%	?	2	34%[38.3 µM]
C[C@]1(C(=O)NCC2CC2)C=C[C@@H](Cc2ccccc2)N1C(=O)c1ccccc1	-2%	-2%	-12%	.	.	-11%
CCCCCCn1c(CN2CCN(C(=O)c3ccco3)CC2)nc2c1c(=O)n(C)c(=O)n2C	9%	1.3µM*	-17%	-122*	?	7%
Cc1ccc([C@@]2(C)CC/C(=N/N=C3\CC[C@](C)(c4ccc(C)c(C)c4)c4cc(C)c(C)cc43)c3cc(C)c(C)cc32)cc1C	-1%[11.4 µM]	-3%[13.5 µM]	-9%	.	.	6%
CCOC(=O)CNC(=O)CSc1nc(-c2ccccc2)ns1	.	25µM*	.	.	.	6%
COC(=O)c1ccc(OCC2c3cc(OC)c(OC)cc3CCN2C(=O)C2CC2)cc1 (stereo not given)	-4%	?	-24%	24	4	19%[38.3 µM]
Cn1c(=O)n(C)c2cc(C(=O)c3ccccc3)ccc21	0%	7.9µM*	-14%	8	14	17%[38.3 µM]
C=C1Cc2c(Cl)cc3[nH]c4c5c3c2[C@@]2(O)[C@@H]1C[C@@H]2C(C)(C)O[C@H]5[C@@H]1CC[C@@]2(O)[C@@]35O[C@@H]3[C@@H](O)[C@@H](C(=O)O)O[C@H]5CC[C@]2(C)[C@@]41C	.	-6%	.	.	.	8%
O=C(CCCCl)NC1=NN(c2ccccc2)C(=O)C1	-10%	8.9µM*	-5%	-25	2	1%
CCc1ccc(-n2c(CSc3nnnn3-c3ccccc3)nc3ccccc3c2=O)cc1	-2%	1.4µM*	-11%	27	-3	28%[38.3 µM]
O=C(/C=C/c1ccc(O)c(O)c1)OC1C[C@](O)(C(=O)O)C[C@@H](O)[C@H]1O (stereo not given in full)	-2%	24µM*!	-12%	.	.	12%
O=C1CN(C(=O)CSc2nnc(Nc3ccccc3)s2)c2ccccc2N1	1%	28µM*	2.2µM*	?	.	6%
C/C(=N\NC(=O)c1cccc(Cl)c1)C1C(=O)c2ccccc2C1=O	-8%	13µM*	?	12	.	20%
CCN(CC)c1ccc(NC(=O)/C=C\c2ccccc2Cl)cc1	2%	-9%	-11%	-81*	3	8%
Cc1cccc(NC(=O)CCN2C(=O)C3C4C=CC(C4)C3C2=O)c1 (stereo not given)	-3%	?	-2%	-28	8	15%[38.3 µM]
COC(=O)NC(CCc1ccccc1)C(C(C)=O)C(=O)OC (stereo not given)	3%	7%	-4%	.	.	7%
CC(=O)Nc1c(I)c(C(=O)N[C@H]2[C@@H](O)[C@H](O)[C@H](CO)O[C@@H]2O)c(I)c(N(C)C(C)=O)c1I	1%[25.6 µM]	11%[20.9 µM]	1%	.	-2[20.6 µM]	7%
O=C(COc1ccccc1Cl)Nc1ccc(CN2CCCCC2)cc1	.	?	.	.	.	23%
CCOC(=O)Cc1cc(C(=O)Nc2ccc(Br)cc2)sc1-c1ccc(C)cc1	.	.	.	.	-2	.
CN1CCN(C2=Cc3ccccc3Sc3cc(F)c(F)cc32)CC1	-1%	0%	25µM*	-88*	26	33%
CC(C)CN1C(=O)c2ccc(C(=O)Nc3ccncc3)cc2C1=O	2%	0.63µM*	-3%	-16	8	3%[38.3 µM]
CCOc1cc(C2c3c(oc4ccccc4c3=O)C(=O)N2Cc2ccccc2Cl)ccc1O (stereo not given)	.	.	.	.	13	.
COc1ccc2c(c1)-c1nc(NC(=O)c3cc(OC)c(OC)c(OC)c3)sc1CC2	.	.	.	.	-4	.
SMILES	12-hLO inh	ALDH1A1 block	HPGD inh	PNC inhibitor	IMPase inh	IMPase Li cell
Cc1noc(C)c1S(=O)(=O)N1CCc2nc(COc3ccccc3)c3c(c2C1)CO[C@@H](C)C3	2%[11.4 µM]	-13%[13.5 µM]	-7%	.	.	16%
CCOC(=O)c1c(NC(=O)CSc2nnc(-c3ccccc3C)n2C)sc(C(C)=O)c1C	-7%	25µM*	?	13	-4	43%[38.3 µM]
O=C(NN=C1CCC(c2ccccc2)CC1)c1ccccc1-n1cccc1 (stereo not given)	-3%	?	-4%	31	-5	-3%
Cc1ccccc1-n1c(=O)cc(N2CCC3(CC2)OCCO3)[nH]c1=O	2%	5%	4%	-119*	8	1%
CCOC(=O)CSc1nc2ccc(NC(=O)CSc3nnnn3Cc3ccccc3)cc2s1	7%	14µM*	-11%	-2	0	14%
CCc1cc(C(=O)COc2ccc(F)cc2)c(O)cc1O	.	3%	.	.	.	.
COc1cccc(NC(c2nnc(-c3ccccc3)o2)c2ccc(F)cc2Cl)c1 (stereo not given)	.	.	.	.	-3	.
CC(C)CC(=O)NC(=S)NNC(=O)c1ccc([N+](=O)[O-])cc1	-4%	-4%	32µM*	-3	.	5%
CCOC(=O)N1CCN(C(=O)CN(c2cc(Cl)ccc2OC)S(=O)(=O)c2ccccc2)CC1	-9%	25µM*	-5%	41	11	11%[38.3 µM]
Cc1noc(C)c1C(=O)N1CCC[C@@]2(CCN(Cc3ccc(C#N)cc3)C2)C1	-3%	4%	-5%	.	.	8%
CSc1nc(-c2ccco2)nn1C(=O)c1ccccc1	1%	-43%	14µM*	-4	10	20%[38.3 µM]
CCCCN(C)CC(O)Cn1cc(/C=C/C(=O)c2cccs2)c2ccccc21 (stereo not given)	-6%	1%	-28%	-100*	1	-4%
COC(=O)C1=C(C(=O)OC)[C@@H]2N(C)c3ccc(OC)cc3[C@@]23C[C@@H](C(=O)OC)N(C(C)=O)C3=N1	3%[11.4 µM]	3%[13.5 µM]	-5%	.	.	14%
CCN(CC)S(=O)(=O)c1ccc2c(c1)nc(SCn1nnc3ccccc3c1=O)n2CC	-1%	10µM*	-16%	29	-8	7%[38.3 µM]
COC(=O)c1ccc(OCC(O)CN2C(=O)c3ccccc3S2(=O)=O)cc1 (stereo not given)	.	?	.	.	.	16%
Cc1ccc(Cl)cc1N1CCN(CCCNC(=O)c2nnc(Cc3cccc(Cl)c3)o2)CC1	.	.	.	.	19	.
COc1ccc(OC)c(NC(=O)C2CCN(C(=O)c3cccs3)CC2)c1	.	2%	.	.	.	-2%
COCCn1c(C)cc(C(=O)CSc2nnc(-c3cccnc3)n2-c2ccccc2F)c1C	-8%	1%	-5%	-14	3	-3%[38.3 µM]
CCSc1nnc(-c2cccnc2)n1Cc1ccco1	-5%	-3%	2%	7	-3	6%[38.3 µM]
